{"source": "paper PMC7862700", "about": "“An all-to-all approach to the identification of sequence-specific readers for epigenetic DNA modifications on cytosine”", "test_in_all_cases": "DAPPL (digital affinity profiling via proximity ligation, sequencing); 10 mM Tris-HCl pH 7.5, 50 mM NaCl, 1 mM DTT, 4% glycerol, room temperature, 30 min; GST-TFs on glutathione beads, 16-mer random dsDNA library, 0.1% formaldehyde crosslink after washing; high values mean tight binding", "key": {"FLI1": {"target": "T1, FLI1 (Homo sapiens, UniProt Q01543 1-452)", "T1 sequence": "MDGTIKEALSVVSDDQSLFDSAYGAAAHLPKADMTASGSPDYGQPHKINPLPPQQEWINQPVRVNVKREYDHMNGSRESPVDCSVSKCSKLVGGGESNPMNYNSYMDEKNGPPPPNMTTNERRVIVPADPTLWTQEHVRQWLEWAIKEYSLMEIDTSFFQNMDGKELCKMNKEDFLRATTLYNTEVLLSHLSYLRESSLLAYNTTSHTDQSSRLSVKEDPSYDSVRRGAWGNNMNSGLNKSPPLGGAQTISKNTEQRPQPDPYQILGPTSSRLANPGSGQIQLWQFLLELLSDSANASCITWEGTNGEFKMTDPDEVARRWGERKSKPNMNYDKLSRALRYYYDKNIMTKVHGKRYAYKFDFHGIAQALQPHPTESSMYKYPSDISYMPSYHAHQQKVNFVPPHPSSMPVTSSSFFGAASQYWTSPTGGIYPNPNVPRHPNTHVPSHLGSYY", "conditions": "protein: recombinant; tags: N-terminal GST; dsDNA, one strand shown", "summary_of_the_method": "(§1)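 After expression in yeast as GST fusions, human transcription factors were bound to glutathione beads, DNA-barcoded and mixed with a tag-only sample. The pools were incubated with 200 nmole of a 16-mer random double-stranded DNA library in Tris/NaCl/DTT/glycerol buffer (30 min, room temperature), washed and crosslinked with 0.1% formaldehyde. Proximity ligation with BsaI/T4 ligase ran for 1 h at 37 °C, before PCR amplification and sequencing on an Illumina NextSeq500. Binding signal is a hexamer's read frequency for a factor divided by its frequency for the tag-only sample.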"}, "ELK1": {"target": "T2, ELK1 (Homo sapiens, UniProt P19419 1-428)", "T2 sequence": "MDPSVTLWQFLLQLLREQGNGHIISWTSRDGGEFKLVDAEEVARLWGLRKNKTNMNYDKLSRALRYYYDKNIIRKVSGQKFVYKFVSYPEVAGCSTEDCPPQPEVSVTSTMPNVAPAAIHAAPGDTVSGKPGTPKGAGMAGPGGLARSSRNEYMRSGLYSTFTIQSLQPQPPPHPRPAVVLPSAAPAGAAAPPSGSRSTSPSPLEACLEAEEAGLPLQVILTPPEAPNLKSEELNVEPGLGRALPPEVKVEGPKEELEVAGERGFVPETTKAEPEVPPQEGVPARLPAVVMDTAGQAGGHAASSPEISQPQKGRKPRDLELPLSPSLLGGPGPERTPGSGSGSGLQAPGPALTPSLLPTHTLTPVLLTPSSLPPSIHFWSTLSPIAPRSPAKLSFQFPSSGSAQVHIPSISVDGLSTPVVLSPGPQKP", "conditions": "protein: recombinant; tags: N-terminal GST; dsDNA, one strand shown", "summary_of_the_method": "as §1"}, "GABPA": {"target": "T3, GABPA (Homo sapiens, UniProt Q06546 1-454)", "T3 sequence": "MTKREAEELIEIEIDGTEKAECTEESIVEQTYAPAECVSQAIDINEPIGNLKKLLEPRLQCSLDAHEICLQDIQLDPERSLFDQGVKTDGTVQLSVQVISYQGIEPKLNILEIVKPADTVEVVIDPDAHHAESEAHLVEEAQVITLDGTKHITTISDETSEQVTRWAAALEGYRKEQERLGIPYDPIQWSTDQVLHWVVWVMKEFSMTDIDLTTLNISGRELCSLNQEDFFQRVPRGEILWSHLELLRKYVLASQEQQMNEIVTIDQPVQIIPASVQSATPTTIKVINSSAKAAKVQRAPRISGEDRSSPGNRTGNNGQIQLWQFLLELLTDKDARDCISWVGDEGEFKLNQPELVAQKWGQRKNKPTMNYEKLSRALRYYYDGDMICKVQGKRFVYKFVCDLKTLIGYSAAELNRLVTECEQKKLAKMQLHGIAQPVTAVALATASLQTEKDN", "conditions": "protein: recombinant; tags: N-terminal GST; dsDNA, one strand shown", "summary_of_the_method": "as §1"}, "ERG": {"target": "T4, ERG (Homo sapiens, UniProt P11308 1-479)", "T4 sequence": "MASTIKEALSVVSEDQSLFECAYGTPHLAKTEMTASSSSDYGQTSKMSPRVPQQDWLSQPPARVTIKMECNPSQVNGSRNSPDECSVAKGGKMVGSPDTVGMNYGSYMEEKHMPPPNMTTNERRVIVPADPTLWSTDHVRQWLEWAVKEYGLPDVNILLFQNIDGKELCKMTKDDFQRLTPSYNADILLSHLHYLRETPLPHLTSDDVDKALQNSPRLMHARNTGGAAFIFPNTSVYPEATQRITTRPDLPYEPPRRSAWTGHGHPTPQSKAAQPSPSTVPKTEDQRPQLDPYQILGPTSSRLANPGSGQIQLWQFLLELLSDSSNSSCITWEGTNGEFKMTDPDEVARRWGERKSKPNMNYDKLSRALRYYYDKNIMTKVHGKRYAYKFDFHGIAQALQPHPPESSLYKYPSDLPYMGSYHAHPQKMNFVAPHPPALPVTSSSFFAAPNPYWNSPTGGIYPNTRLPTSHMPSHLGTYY", "conditions": "protein: recombinant; tags: N-terminal GST; dsDNA, one strand shown", "summary_of_the_method": "as §1"}, "ELF1": {"target": "ELF1 (Homo sapiens, UniProt P32519 1-619)", "sequence (P32519 whole entry)": "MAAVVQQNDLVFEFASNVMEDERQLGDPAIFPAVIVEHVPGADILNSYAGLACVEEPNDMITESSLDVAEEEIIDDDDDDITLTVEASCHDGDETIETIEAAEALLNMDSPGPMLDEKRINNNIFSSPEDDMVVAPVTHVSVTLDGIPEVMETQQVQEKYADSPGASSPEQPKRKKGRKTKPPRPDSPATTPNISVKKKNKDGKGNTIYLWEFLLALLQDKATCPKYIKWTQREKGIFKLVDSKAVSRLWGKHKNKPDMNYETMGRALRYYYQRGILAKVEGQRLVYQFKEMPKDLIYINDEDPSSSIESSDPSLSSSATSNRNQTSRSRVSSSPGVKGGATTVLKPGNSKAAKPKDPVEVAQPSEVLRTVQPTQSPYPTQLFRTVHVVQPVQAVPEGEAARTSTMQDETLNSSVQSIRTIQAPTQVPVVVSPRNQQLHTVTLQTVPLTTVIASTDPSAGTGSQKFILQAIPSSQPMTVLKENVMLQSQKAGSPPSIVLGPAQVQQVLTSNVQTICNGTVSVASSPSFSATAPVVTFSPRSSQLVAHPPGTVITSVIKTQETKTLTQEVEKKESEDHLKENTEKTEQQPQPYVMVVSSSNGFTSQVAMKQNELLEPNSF", "conditions": "protein: recombinant; tags: N-terminal GST; dsDNA, one strand shown", "summary_of_the_method": "as §1"}, "EHF": {"target": "T5, EHF (Homo sapiens, UniProt Q9NZC4 1-300)", "T5 sequence": "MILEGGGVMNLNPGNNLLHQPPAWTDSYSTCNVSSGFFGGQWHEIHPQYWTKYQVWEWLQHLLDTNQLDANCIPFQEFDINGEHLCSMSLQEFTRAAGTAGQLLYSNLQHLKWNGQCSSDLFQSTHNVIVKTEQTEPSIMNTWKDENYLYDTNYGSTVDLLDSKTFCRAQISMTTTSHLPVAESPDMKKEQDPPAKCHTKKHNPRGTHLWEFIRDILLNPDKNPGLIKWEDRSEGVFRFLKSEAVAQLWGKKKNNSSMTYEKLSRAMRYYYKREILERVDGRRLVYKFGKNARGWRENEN", "conditions": "protein: recombinant; tags: N-terminal GST; dsDNA, one strand shown", "summary_of_the_method": "as §1"}, "SPI1": {"target": "SPI1 (Homo sapiens, UniProt P17947 1-270)", "conditions": "protein: recombinant; tags: N-terminal GST; dsDNA, one strand shown", "summary_of_the_method": "as §1"}, "SPIB": {"target": "SPIB (Homo sapiens, UniProt Q01892 1-262)", "sequence (Q01892 whole entry)": "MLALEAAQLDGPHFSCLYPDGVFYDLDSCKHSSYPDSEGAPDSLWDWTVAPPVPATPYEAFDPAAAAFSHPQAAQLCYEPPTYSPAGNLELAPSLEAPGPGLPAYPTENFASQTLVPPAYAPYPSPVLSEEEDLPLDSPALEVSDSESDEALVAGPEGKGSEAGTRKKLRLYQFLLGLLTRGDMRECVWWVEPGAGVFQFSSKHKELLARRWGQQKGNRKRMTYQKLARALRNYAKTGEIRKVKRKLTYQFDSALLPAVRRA", "conditions": "protein: recombinant; tags: N-terminal GST; dsDNA, one strand shown", "summary_of_the_method": "as §1"}, "FEV": {"target": "T6, FEV (Homo sapiens, UniProt Q99581 1-238)", "T6 sequence": "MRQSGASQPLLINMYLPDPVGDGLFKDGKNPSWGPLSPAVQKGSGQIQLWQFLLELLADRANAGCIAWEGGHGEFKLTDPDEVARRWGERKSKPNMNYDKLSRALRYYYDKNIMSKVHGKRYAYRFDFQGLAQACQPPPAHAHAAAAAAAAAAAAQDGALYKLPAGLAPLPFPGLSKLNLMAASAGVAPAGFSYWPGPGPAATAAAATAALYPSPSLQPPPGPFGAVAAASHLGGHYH", "conditions": "protein: recombinant; tags: N-terminal GST; dsDNA, one strand shown", "summary_of_the_method": "as §1"}, "ETV5": {"target": "ETV5 (Homo sapiens, UniProt P41161 1-510)", "sequence (P41161 whole entry)": "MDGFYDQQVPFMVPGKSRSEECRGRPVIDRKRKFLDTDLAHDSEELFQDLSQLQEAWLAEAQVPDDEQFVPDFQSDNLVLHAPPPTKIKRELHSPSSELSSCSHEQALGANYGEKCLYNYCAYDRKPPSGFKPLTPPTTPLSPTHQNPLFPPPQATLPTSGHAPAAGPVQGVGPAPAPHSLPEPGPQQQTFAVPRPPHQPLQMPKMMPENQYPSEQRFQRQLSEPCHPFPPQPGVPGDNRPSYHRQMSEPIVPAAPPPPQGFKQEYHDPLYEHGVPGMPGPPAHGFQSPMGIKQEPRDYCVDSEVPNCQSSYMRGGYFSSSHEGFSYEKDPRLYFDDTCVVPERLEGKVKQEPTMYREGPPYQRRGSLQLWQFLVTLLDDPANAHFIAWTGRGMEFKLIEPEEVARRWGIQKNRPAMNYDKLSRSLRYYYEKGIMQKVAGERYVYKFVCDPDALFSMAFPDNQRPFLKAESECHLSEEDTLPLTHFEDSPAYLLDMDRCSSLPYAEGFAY", "conditions": "protein: recombinant; tags: N-terminal GST; dsDNA, one strand shown", "summary_of_the_method": "as §1"}, "HSF1": {"target": "HSF1 (Homo sapiens, UniProt Q00613 1-529)", "sequence (Q00613 whole entry)": "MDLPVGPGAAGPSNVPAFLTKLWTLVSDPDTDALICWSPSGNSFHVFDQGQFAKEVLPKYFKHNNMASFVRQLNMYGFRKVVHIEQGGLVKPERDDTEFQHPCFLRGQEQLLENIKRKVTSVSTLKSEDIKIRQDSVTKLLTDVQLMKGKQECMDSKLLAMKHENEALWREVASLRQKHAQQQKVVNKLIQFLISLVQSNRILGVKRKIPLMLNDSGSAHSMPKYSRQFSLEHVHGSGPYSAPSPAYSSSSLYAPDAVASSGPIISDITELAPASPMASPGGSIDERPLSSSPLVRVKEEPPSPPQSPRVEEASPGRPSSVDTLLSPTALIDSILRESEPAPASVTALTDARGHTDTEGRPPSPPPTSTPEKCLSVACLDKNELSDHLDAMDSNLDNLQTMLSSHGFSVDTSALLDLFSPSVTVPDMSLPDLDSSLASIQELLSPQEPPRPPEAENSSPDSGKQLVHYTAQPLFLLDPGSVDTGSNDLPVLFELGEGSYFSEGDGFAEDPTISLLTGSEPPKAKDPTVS", "conditions": "protein: recombinant; tags: N-terminal GST; chain copies: 3; dsDNA, one strand shown", "summary_of_the_method": "as §1"}, "SPIC": {"target": "T7, SPIC (Homo sapiens, UniProt Q8N5J4 1-248)", "T7 sequence": "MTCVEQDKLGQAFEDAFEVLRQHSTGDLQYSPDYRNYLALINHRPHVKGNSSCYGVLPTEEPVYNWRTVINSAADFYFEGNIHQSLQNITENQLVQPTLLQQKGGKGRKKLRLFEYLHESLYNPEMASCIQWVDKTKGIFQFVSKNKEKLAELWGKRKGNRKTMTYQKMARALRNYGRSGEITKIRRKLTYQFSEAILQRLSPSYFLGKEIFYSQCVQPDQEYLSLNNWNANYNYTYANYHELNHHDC", "conditions": "protein: recombinant; tags: N-terminal GST; dsDNA, one strand shown", "summary_of_the_method": "as §1"}, "ELF4": {"target": "ELF4 (Homo sapiens, UniProt Q99607 1-663)", "sequence (Q99607 whole entry)": "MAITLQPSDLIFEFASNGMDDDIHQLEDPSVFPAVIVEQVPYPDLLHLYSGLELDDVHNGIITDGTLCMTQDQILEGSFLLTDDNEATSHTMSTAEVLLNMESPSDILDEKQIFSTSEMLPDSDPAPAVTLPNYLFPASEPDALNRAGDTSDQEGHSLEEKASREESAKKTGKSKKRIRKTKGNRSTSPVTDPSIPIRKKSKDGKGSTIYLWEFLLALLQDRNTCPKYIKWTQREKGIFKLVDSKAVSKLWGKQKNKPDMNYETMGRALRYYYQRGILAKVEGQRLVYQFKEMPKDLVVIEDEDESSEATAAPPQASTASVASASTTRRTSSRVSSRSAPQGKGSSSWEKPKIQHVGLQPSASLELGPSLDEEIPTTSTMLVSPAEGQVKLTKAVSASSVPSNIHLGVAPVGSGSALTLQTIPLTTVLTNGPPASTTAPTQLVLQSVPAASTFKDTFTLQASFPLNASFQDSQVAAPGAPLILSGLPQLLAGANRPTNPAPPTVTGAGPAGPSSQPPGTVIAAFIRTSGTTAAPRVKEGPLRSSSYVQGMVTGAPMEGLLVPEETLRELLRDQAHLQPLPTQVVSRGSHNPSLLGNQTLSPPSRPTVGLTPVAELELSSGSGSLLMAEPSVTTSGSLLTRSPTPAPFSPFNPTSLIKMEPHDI", "conditions": "protein: recombinant; tags: N-terminal GST; dsDNA, one strand shown", "summary_of_the_method": "as §1"}, "ELK4": {"target": "T8, ELK4 (Homo sapiens, UniProt P28324-2 1-405)", "T8 sequence": "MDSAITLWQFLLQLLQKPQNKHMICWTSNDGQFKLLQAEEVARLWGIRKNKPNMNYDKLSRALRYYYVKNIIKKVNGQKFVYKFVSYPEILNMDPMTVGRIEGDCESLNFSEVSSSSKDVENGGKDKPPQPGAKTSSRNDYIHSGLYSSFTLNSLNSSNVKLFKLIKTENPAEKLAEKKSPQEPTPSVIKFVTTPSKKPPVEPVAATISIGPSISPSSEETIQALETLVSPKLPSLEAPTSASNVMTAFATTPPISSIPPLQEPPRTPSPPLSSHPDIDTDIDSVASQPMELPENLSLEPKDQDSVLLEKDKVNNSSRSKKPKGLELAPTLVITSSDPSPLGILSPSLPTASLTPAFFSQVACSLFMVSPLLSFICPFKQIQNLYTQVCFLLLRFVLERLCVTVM", "conditions": "protein: recombinant; tags: N-terminal GST; dsDNA, one strand shown", "summary_of_the_method": "as §1"}, "ETV2": {"target": "T9, ETV2 (Homo sapiens, UniProt O00321 1-342)", "T9 sequence": "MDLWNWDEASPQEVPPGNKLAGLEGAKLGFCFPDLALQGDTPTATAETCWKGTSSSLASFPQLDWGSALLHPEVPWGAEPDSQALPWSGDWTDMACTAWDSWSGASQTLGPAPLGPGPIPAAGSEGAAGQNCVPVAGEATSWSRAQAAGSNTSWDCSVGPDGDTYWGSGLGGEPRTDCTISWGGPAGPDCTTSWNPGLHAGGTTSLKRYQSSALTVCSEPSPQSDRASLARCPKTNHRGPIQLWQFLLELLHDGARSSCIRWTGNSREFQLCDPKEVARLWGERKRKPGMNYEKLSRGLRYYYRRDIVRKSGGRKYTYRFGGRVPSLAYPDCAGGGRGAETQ", "conditions": "protein: recombinant; tags: N-terminal GST; dsDNA, one strand shown", "summary_of_the_method": "as §1"}, "ELF3": {"target": "T10, ELF3 (Homo sapiens, UniProt P78545 1-371)", "T10 sequence": "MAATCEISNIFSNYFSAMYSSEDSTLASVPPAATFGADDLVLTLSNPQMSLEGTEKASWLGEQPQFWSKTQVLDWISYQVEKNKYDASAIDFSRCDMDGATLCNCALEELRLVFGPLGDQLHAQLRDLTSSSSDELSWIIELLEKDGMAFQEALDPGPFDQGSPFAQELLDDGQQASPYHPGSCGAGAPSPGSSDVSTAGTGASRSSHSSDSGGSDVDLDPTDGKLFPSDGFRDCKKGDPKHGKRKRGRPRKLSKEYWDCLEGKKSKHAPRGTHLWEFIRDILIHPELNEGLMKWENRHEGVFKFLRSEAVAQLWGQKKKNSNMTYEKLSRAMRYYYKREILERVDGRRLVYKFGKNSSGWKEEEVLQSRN", "conditions": "protein: recombinant; tags: N-terminal GST; dsDNA, one strand shown", "summary_of_the_method": "as §1"}, "ETV1": {"target": "ETV1 (Homo sapiens, UniProt P50549 1-477)", "sequence (P50549 whole entry)": "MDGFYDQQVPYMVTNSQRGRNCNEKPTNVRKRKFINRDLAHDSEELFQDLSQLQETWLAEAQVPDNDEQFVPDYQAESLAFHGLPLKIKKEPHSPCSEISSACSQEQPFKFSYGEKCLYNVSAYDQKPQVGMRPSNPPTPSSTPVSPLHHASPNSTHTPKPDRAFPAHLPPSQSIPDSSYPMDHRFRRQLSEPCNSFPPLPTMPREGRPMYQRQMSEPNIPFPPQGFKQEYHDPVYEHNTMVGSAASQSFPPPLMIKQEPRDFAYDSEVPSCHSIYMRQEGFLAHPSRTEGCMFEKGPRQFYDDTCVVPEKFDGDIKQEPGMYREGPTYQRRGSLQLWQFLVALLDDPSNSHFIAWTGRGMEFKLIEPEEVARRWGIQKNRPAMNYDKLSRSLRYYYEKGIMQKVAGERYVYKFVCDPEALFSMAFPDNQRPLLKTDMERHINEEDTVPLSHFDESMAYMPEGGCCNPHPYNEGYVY", "conditions": "protein: recombinant; tags: N-terminal GST; dsDNA, one strand shown", "summary_of_the_method": "as §1"}}}
{"sequence": "ACTCGC", "values": [{"measurement": "binding signal", "setting": "FLI1", "result": "1.19 fold enrichment (6-mer frequency, TF over GST control)"}, {"measurement": "binding signal", "setting": "ELK1", "result": "1.14 fold enrichment (6-mer frequency, TF over GST control)"}, {"measurement": "binding signal", "setting": "GABPA", "result": "1.18 fold enrichment (6-mer frequency, TF over GST control)"}, {"measurement": "binding signal", "setting": "ERG", "result": "1.09 fold enrichment (6-mer frequency, TF over GST control)"}, {"measurement": "binding signal", "setting": "ELF1", "result": "1.13 fold enrichment (6-mer frequency, TF over GST control)"}, {"measurement": "binding signal", "setting": "EHF", "result": "1.11 fold enrichment (6-mer frequency, TF over GST control)"}, {"measurement": "binding signal", "setting": "SPI1", "result": "1.15 fold enrichment (6-mer frequency, TF over GST control)"}, {"measurement": "binding signal", "setting": "SPIB", "result": "1.12 fold enrichment (6-mer frequency, TF over GST control)"}, {"measurement": "binding signal", "setting": "FEV", "result": "1.14 fold enrichment (6-mer frequency, TF over GST control)"}, {"measurement": "binding signal", "setting": "ETV5", "result": "1.15 fold enrichment (6-mer frequency, TF over GST control)"}, {"measurement": "binding signal", "setting": "HSF1", "result": "1.1 fold enrichment (6-mer frequency, TF over GST control)"}, {"measurement": "binding signal", "setting": "SPIC", "result": "1.2 fold enrichment (6-mer frequency, TF over GST control)"}, {"measurement": "binding signal", "setting": "ELF4", "result": "1.1 fold enrichment (6-mer frequency, TF over GST control)"}, {"measurement": "binding signal", "setting": "ELK4", "result": "1.14 fold enrichment (6-mer frequency, TF over GST control)"}, {"measurement": "binding signal", "setting": "ETV2", "result": "1.12 fold enrichment (6-mer frequency, TF over GST control)"}, {"measurement": "binding signal", "setting": "ELF3", "result": "1.21 fold enrichment (6-mer frequency, TF over GST control)"}, {"measurement": "binding signal", "setting": "ETV1", "result": "1.15 fold enrichment (6-mer frequency, TF over GST control)"}]}
